Test results: PubChem BioAssay AID1159580 (chemical genetic matrix, 2015)
Screen size: about 5,500 compounds; about 2,000 (36%) were called active. Roughly 18% stayed inconclusive and do not appear here. No stated cut-off is given here; in the data, active means normalized growth mostly below about 0.91 (no sharp cut-off); inconclusive means no clear call, values can overlap the other calls; inactive means mostly above about 0.92. Some of the results follow.

Experiment: chemical genetic growth profiling, strain panel (AID 1159580);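 further: tested at 20 µM; growth read once vehicle control cultures reached saturation at 30 °C; 1 = growth at the plate median or of vehicle wells; lower values mean less growth of the strain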
Details: S. cerevisiae deletion strains, growth OD
[1] = locus YBR021W, strain FUR4, hits give low values
[2] = locus YBR229C, strain ROT2, hits give low values
[3] = locus YCL029C, strain bik1, hits give low values
[4] = locus YDL035C, strain GPR1, hits give low values
[5] = locus YDL074C, strain BRE1, hits give low values
[6] = locus YDL101C, strain DUN1, hits give low values
[7] = locus YDL185W, strain tfp1, hits give low values
[8] = locus YDL192W, strain arf1, hits give low values
[9] = locus YDR101C, strain arx1, hits give low values
[10] = locus YDR162C, strain NBP2, hits give low values
[11] = locus YDR318W, strain mcm21, hits give low values
[12] = locus YDR388W, hits give low values
[13] = locus YDR502C, strain sam2, hits give low values
[14] = locus YEL061C, strain CIN8, hits give low values
[15] = locus YER110C, hits give low values
[16] = locus YER155C, strain BEM2, hits give low values
[17] = locus YER167W, strain BCK2, hits give low values
[18] = locus YGL078C, strain dbp3, hits give low values
[19] = locus YGL086W, strain mad1, hits give low values
[20] = locus YGL248W, strain PDE1, hits give low values
[21] = locus YGR078C, strain PAC10, hits give low values
[22] = locus YGR135W, strain pre9, hits give low values
[23] = locus YGR252W, strain gcn5, hits give low values
[24] = locus YHR030C, strain SLT2, hits give low values
[25] = locus YHR079C, strain IRE1 (second series), hits give low values
[26] = locus YHR094C, strain hxt1, hits give low values
[27] = locus YHR129C, strain ARP1, hits give low values
[28] = locus YHR200W, strain rpn10, hits give low values
[29] = locus YIL066C, strain RNR3, hits give low values
[30] = locus YIL073C, strain SPO22, hits give low values
[31] = locus YIL125W, strain kgd1, hits give low values
[32] = locus YIR030C, strain dcg1, hits give low values
[33] = locus YJL095W, strain BCK1, hits give low values
[34] = locus YJL134W, strain LCB3, hits give low values
[35] = locus YJL168C, strain set2, hits give low values
[36] = locus YJL187C, strain SWE1 (second series), hits give low values
[37] = locus YJR043C, strain POL32, hits give low values
[38] = locus YJR075W, strain HOC1, hits give low values
[39] = locus YKL009W, strain mrt4, hits give low values
[40] = locus YKL068W, hits give low values
[41] = locus YKL085W, strain MDH1 (second series), hits give low values
[42] = locus YKL085W, strain MDH1, hits give low values
[43] = locus YKR001C, strain vps1, hits give low values
[44] = locus YLR039C, strain RIC1, hits give low values
[45] = locus YLR058C, strain SHM2, hits give low values
[46] = locus YLR102C, strain apc9, hits give low values
[47] = locus YLR262C, strain YPT6, hits give low values
[48] = locus YLR268W, strain sec22, hits give low values
[49] = locus YLR330W, strain CHS5, hits give low values
[50] = locus YLR342W, strain FKS1 (second series), hits give low values
[51] = locus YLR371W, strain rom2, hits give low values
[52] = locus YLR418C, strain cdc73, hits give low values
[53] = locus YML016C, strain PPZ1, hits give low values
[54] = locus YML032C, strain rad52, hits give low values
[55] = locus YML124C, strain tub3, hits give low values
[56] = locus YMR078C, strain ctf18, hits give low values
[57] = locus YMR223W, strain ubp8, hits give low values
[58] = locus YMR307W, strain GAS1, hits give low values
[59] = locus YNL067W, strain RPL9B, hits give low values
[60] = locus YNL128W, strain TEP1, hits give low values
[61] = locus YNL233W, strain BNI4, hits give low values
[62] = locus YNL250W, strain rad50, hits give low values
[63] = locus YNL271C, strain bni1, hits give low values
[64] = locus YNL298W, strain CLA4, hits give low values
[65] = locus YNL307C, strain MCK1, hits give low values
[66] = locus YNL322C, strain KRE1, hits give low values
[67] = locus YNR052C, strain pop2, hits give low values
[68] = locus YOL147C, strain pex11, hits give low values
[69] = locus YOR061W, strain CKA2, hits give low values
[70] = locus YOR069W, strain VPS5, hits give low values
[71] = locus YOR136W, strain idh2, hits give low values
[72] = locus YOR144C, strain elg1, hits give low values
[73] = locus YOR184W, strain ser1, hits give low values
[74] = locus YOR316C, strain cot1, hits give low values
[75] = locus YPR119W, strain clb2, hits give low values
[76] = locus YPR141C, strain kar3, hits give low values
[77] = locus YPR163C, strain tif3, hits give low values
[78] = locus YPR167C, strain met16, hits give low values
[79] = strain wtn01, hits give low values

Measured: normalized growth

CC(C)C1COc2cc3oc(=O)ccc3cc2O1 (stereo not given)
active: [1] 0.0979 | [2] 0.837 | [3] 0.616 | [4] 0.389 | [5] 0.287 | [6] 0.293 | [7] 0.874 | [8] 0.0841 | [9] 0.714 | [10] 0.0569 | [11] 0.546 | [12] 0.241 | [13] 0.289 | [14] 0.17 | [15] 0.698 | [16] 0.592 | [17] 0.503 | [19] 0.589 | [20] 0.257 | [21] 0.191 | [22] 0.366 | [23] 0.209 | [24] 0.0511 | [25] 0.89 | [26] 0.92 | [27] 0.396 | [28] 0.433 | [29] 0.223 | [30] 0.122 | [32] 0.701 | [33] 0.0654 | [34] 0.906 | [35] 0.834 | [36] 0.497 | [37] 0.218 | [38] 0.688 | [43] 0.0786 | [44] 0.106 | [45] 0.466 | [46] 0.887 | [47] 0.148 | [48] 0.443 | [49] 0.0515 | [50] 0.0669 | [51] 0.0882 | [52] 0.125 | [53] 0.381 | [54] 0.639 | [55] 0.738 | [56] 0.792 | [57] 0.44 | [58] 0.196 | [59] 0.711 | [60] 0.348 | [61] 0.285 | [63] 0.728 | [64] 0.754 | [65] 0.157 | [66] 0.0872 | [67] 0.145 | locus YOL006C, strain TOP1, hits give low values 0.152 | [68] 0.66 | [69] 0.101 | [70] 0.519 | [71] 0.842 | [72] 0.843 | [73] 0.262 | [74] 0.875 | [75] 0.336 | [77] 0.703 | [78] 0.636 | [79] 0.394
inactive: [18] 0.976 | [31] 0.958 | [39] 0.916 | [40] 0.964 | [41] 0.945 | [42] 0.945 | [62] 0.989 | locus YOL012C, strain htz1 0.681 | [76] 0.959

CC(C)(O)[C@@H]1Cc2cc3ccc(=O)oc3cc2O1
inactive: [1] 1.03 | [2] 1 | [3] 1.01 | [4] 1.02 | [5] 1.04 | [6] 1.01 | locus YDL134C, strain PPH21, hits give low values 1 | [7] 1.02 | [8] 1.03 | [9] 1 | locus YDR150W, strain NUM1, hits give low values 1 | [10] 0.989 | [11] 1.01 | [12] 1.01 | [13] 1.04 | [14] 1 | [15] 1.01 | [16] 1 | [17] 1.02 | [18] 1.01 | [19] 1.03 | [20] 1.01 | [21] 1 | [22] 0.996 | locus YGR229C, strain SMI1, hits give low values 1.04 | [23] 0.991 | [24] 1.01 | [25] 1 | [26] 1.01 | [27] 1.01 | [28] 1.03 | [29] 1.01 | [30] 1.02 | [31] 1.02 | [32] 1.02 | [33] 1.03 | [34] 1.02 | [35] 1.03 | [36] 1.01 | [37] 1.01 | [38] 1.01 | [39] 1.01 | [40] 1.02 | [41] 1 | [42] 1 | [43] 1.01 | [44] 1.01 | [45] 1.01 | [46] 1.02 | [47] 0.995 | [48] 1.03 | [49] 1.01 | [50] 1.07 | [51] 1.02 | [52] 0.989 | [53] 1.01 | [54] 1.02 | [55] 1.02 | [56] 1.03 | [57] 0.997 | [58] 1.1 | [59] 0.999 | [60] 1.02 | [61] 1.02 | [62] 1 | [63] 1 | [64] 1.01 | [65] 1.03 | [66] 1.01 | [67] 1.01 | locus YOL012C, strain htz1 1.44 | [68] 1.01 | [69] 1.01 | [70] 1.01 | [71] 1.02 | [72] 1 | [73] 1 | [74] 1.05 | locus YPL241C, strain CIN2, hits give low values 1.01 | [75] 1.02 | [76] 1.01 | [77] 1.01 | [78] 1.03 | [79] 1.05
